# Source: PubChem (several laboratories)
# CD11b adhes inh = inhibitors of CD11b/CD18 adhesion to fibrinogen, primary screen, K562 cells, luminescence. actives 0.54% (n = 93,000). Integrin beta-2 (Homo sapiens) + Integrin alpha-M (Homo sapiens), P05107+P11215. ATPlite luminescence; Mn2+ added to activate the integrin. inhibition, % at 10 µM. AID 1497, 2009;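 active = primary inhibition of 50% or more at 10 µM, then 40% or more on retest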
# Pyk2 oligo antag = antagonists of Pyk2 self-association, primary screen, Q293 cells, FERM NanoBiT luminescence, HTS; active compounds read low; actives 0.83% (n = 99,000); z-score (the deposit names both 25 µM and 10 µM); AID 1347419, 2020; Protein-tyrosine kinase 2-beta (Homo sapiens), Q14289;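 active = Z-score of -3 or lower, scaled per plate to the spread of control and sample wells; inactive = z-score above -3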;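 note: negative z-score means lost luminescence so less FERM oligomerization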
# Target sequence (Q14289 whole entry, looked up): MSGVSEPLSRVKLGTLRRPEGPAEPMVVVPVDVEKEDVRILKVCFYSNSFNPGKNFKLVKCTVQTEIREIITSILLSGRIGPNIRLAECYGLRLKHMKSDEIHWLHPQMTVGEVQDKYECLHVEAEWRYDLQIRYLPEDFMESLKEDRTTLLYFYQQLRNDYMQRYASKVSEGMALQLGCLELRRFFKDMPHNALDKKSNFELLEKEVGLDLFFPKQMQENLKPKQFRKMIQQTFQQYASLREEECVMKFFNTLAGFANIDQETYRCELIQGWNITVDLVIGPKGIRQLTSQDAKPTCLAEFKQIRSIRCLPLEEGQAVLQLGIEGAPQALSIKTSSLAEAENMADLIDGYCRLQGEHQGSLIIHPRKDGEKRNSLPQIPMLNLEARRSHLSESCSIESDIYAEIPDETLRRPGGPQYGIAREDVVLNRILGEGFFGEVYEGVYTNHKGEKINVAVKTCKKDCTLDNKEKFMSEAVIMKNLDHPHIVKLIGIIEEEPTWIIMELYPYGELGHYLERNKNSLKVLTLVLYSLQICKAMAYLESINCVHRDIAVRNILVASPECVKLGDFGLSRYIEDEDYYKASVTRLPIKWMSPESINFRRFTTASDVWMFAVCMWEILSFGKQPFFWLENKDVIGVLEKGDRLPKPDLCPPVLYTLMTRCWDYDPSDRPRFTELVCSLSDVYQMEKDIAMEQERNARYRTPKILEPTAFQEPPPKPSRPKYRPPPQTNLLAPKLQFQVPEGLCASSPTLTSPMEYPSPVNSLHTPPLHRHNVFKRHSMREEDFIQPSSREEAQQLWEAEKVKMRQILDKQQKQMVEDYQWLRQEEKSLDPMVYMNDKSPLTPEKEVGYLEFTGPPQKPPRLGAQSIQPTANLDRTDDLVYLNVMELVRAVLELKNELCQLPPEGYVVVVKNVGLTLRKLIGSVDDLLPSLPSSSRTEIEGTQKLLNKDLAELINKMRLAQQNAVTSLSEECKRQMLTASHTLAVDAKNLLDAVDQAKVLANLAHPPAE
# Mac1 fbg enh = enhancers of CD11b/CD18 adhesion to fibrinogen, primary screen, K562 cells, luminescence; Integrin beta-2 (Homo sapiens) + Integrin alpha-M (Homo sapiens), P05107+P11215; ATPlite luminescence; activation, % at 10 µM; actives 0.07% (n = 93,000); AID 1499, 2009;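 active = 10 µM primary screen giving 50% or more activity, confirmed by 40% or more on retest at that dose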
# FAK inh = FAK kinase inhibitors, primary screen, biochemical. Focal adhesion kinase 1 (Homo sapiens), Q05397. inhibition, %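 (tested at 7 µM)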. actives 0.84% (n = 97,000). AID 727, 2007. biochemical FAK kinase activity assay; in the data active = inhibition above about 19%;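 note: 0% = DMSO and 100% = reference compound high control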
# Active calls of the source: *; · = no result given. In the library only some 1.8% were active in any assay of this set; here they are far more common.
SMILES,CD11b adhes inh,Pyk2 oligo antag,Mac1 fbg enh,FAK inh
Nc1nc(Nc2ccc(Cl)cc2)nc2ccccc12,85*,-0.94,-4,0
CCCn1nc(NC(=O)c2cccs2)c2cc3cc(OC)ccc3nc21,-31,-2.4,6,0
CCOC(=O)c1c(C=O)c(C)n(Cc2ccc(Cl)cc2)c1C,16,-3.2*,-4,1
CCNC(=S)N/N=C/c1ccc(OCC(=O)Nc2ccc(C)cc2)cc1,-5,-1.2,-3,1
C=CCOC(=O)C1=C(C)NC(SCC)=C(C#N)C1c1ccc(Cl)cc1 (stereo not drawn),0,-3.2*,-8,6
Cc1nn(CCC(=O)NNC(=S)NCC(C)C)c(C)c1Br,-4,1.6,-6,0
CCNC(=S)NNC(=O)c1cc(-c2cccc(C)c2)nc2ccccc12,60*,0.27,-5,1
O=C(Nc1nnc(C2CC2)s1)c1cc(-c2ccccc2)nn1-c1ccccc1,8,-3.2*,-5,·
COc1cccc(OCC(O)CN2CCC(C)CC2)c1 (stereo not drawn),17,-0.26,1,-1
CCOC(=O)c1ccc2c(c1)C1C=CCC1C(C(=O)O)N2 (stereo not drawn),-24,·,116*,·
Clc1ccc2[nH]cc(-c3nnnn3-c3ccc4ccccc4c3)c2c1,71,-3.2*,-13,12
Cc1ccc(S(=O)(=O)Oc2ccc3c(c2)O/C(=C\c2cccnc2)C3=O)cc1,-36,-3*,-3,0
COc1ccc(C2Oc3ccccc3C3=C2C(c2cccs2)n2ncnc2N3)cc1 (stereo not drawn),10,-3.7*,8,0
CN1CCN(S(=O)(=O)c2ccc(NC(=O)Cc3cccs3)cc2)CC1,-5,-0.44,3,0
Cc1ccccc1OCCCCn1cnc2ccccc21,95*,-0.43,-7,1
Cc1cc(S(=O)(=O)Nc2cc(C)c(O)c(C)c2)c(C)s1,67,-0.11,4,3
C=CCNC(=O)c1onc(CSc2ccc(F)cc2)c1C(=O)NCCOC,60*,·,-6,3
O=C(Nc1cccc(-c2cnc3ccccc3n2)c1)c1cccc(NC(=O)c2ccco2)c1,18,-4.4*,26,14
CCOC(=O)N1CCC2(CC1)C(C#N)=C(N)Oc1c2c(C)nn1-c1cccc(Cl)c1,88*,-0.73,-10,-4
CCN1C(=O)/C(=C/c2nc3ccccc3c(=O)n2-c2ccccc2)c2ccccc21,1,-3.2*,3,-1
Cc1nnc(NC(=O)CSc2nc3ccccc3o2)s1,·,-0.81,·,-1
CCCn1c(SCC(=O)c2c[nH]c3ccccc23)nnc1-c1ccncc1,7,·,7,·
O=S(=O)(Nc1nc2ccccc2s1)c1ccc(Cl)s1,74*,-1.7,-5,1
CC(OC(=O)c1cc(=O)[nH]c2ccccc12)c1ccccc1 (stereo not drawn),-7,-4*,1,2
COc1ccc(-c2csc3ncnc(NCCN4CCOCC4)c23)cc1,7,-1.4,-1,4
SMILES,CD11b adhes inh,Pyk2 oligo antag,Mac1 fbg enh,FAK inh
COc1ccc2[nH]c3c(NCCN(C(C)C)C(C)C)ncnc3c2c1,-8,0.3,-5,8
CCOc1ccc(-n2c(N)c(-c3nc4ccccc4n3C)c3nc4ccccc4nc32)cc1,4,·,-3,·
Cc1ccc(S(=O)(=O)Nc2cc(C(=O)Nc3cc(C)cc(C)c3)ccc2Cl)cc1,42,-0.38,-2,-4
O=C1c2ccccc2-c2onc3ccc(Oc4ccccc4)c1c23,·,-1.6,·,36*
CC1CCN(CC(O)COc2cccc(F)c2)CC1 (stereo not drawn),87*,·,-4,2
Cn1nc(CC(=O)Nc2ccc3c(c2)OCCO3)c2ccccc2c1=O,96*,0.42,-12,·
O=C(Cc1cccs1)Nc1nnc(Cc2ccccc2)s1,·,-0.69,·,29*
CC(C)CNC(=S)Nc1ccc(Oc2ccccc2)cc1,95,·,-8,·
O=S(=O)(Nc1nnc(-c2ccccc2)s1)c1ccc(Cl)cc1,86*,-1.6,-10,-7
Cc1nn(-c2ccccc2)c(C)c1C(=O)OCC(=O)NC(=O)NC1CCCC1,-13,-3.4*,-1,3
